Screening results: PubChem BioAssay, National Center for Advancing Translational Sciences (NCATS)
Gal4-VP16 FLuc: Gal4-VP16 reporter inhibition counter-screen | Drosophila S2 Gal4-VP16 UAS-luciferase, luminescence, 20 h | Potency, µM (titrated, usually from 53.6 µM), for inactives: top-dose activity, negative = inhibition, usual class: inhibitors | 310,000 tested, 3.5% active | AID 2546;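 note: Gal4-VP16 expression switched on by copper sulfate through the metallothionein promoter; nearly all actives have a fitted effect of over 50% in size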
RORgamma inh: inhibitors of mouse ROR gamma transcriptional activity | Drosophila S2 Gal4-RORgamma UAS-luciferase reporter, 20 h | Potency, µM (series often up to 53.6 µM), without a hit: at the highest dose activity change, negative = inhibition, most hits filed as inhibitors | 310,000 tested, 5.4% active | AID 2551; note: nearly all actives have a fitted effect of over 60% in size
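Schneider cells (Drosophila), stable Gal4 DBD–ROR gamma + UAS-luc; 1 hr cmpd preincubation; Cu2+ induction 700 uM final; 20 hr ambient; luminescence.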
Sfp PPTase inh: blocks B. subtilis Sfp PPTase activity | Potency, µM, for inactives: largest response in the series, negative = inhibition, actives largely listed as inhibitors | Biochemical Sfp PPTase activity, qHTS | 310,000 tested, 3.5% active | Q9F4F7;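 note: the enzyme is Sfp with the accession as filed and its product quenches rhodamine fluorescence; 0% = enzyme reaction without inhibitor and -100% = no enzyme wells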
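Fluorescence-quenching assay with 15 nM Sfp, 5 uM rhodamine-CoA and 12.5 uM BHQ-2-labelled ybbR peptide in pH 7.6 Hepes/MgCl2 buffer. Enzyme was pre-incubated with compound for 15 min at room temperature. Rate was taken from the 30-min fluorescence change (525/598 nm).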
ALDH1A1 block: inhibitors of human aldehyde dehydrogenase 1A1; P00352; Purified ALDH1A1, NADH fluorescence, propionaldehyde substrate; Potency, µM (highest dose often 75.3 µM), for inactives: at the top dose activity, negative = inhibition, hits mostly inhibitors; 220,000 tested, 7.3% active; AID 1030; active = well fitted inhibition curve with a large enough effect, not every such curve was filed as active; inconclusive = small, poorly fitted or top-dose-only effect, or another doubt; inactive = no such curve, though single readings can be large or run the other way;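 note: plate controls were no enzyme wells and a reference inhibitor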
PLK1 PBD inh: inhibitors of human PLK1 polo-box domain binding; Potency, µM, for the others: max response, negative = inhibition, hits mostly inhibitors; 360,000 tested, 2.8% active; Plk1 PBD binding of FITC phosphopeptide, fluorescence polarization; AID 720504; P53350; note: series mostly up to about 57 µM; nearly all actives have a fitted effect of over 65% in size
Target sequence (P53350 whole entry, looked up, the tested form may be a part): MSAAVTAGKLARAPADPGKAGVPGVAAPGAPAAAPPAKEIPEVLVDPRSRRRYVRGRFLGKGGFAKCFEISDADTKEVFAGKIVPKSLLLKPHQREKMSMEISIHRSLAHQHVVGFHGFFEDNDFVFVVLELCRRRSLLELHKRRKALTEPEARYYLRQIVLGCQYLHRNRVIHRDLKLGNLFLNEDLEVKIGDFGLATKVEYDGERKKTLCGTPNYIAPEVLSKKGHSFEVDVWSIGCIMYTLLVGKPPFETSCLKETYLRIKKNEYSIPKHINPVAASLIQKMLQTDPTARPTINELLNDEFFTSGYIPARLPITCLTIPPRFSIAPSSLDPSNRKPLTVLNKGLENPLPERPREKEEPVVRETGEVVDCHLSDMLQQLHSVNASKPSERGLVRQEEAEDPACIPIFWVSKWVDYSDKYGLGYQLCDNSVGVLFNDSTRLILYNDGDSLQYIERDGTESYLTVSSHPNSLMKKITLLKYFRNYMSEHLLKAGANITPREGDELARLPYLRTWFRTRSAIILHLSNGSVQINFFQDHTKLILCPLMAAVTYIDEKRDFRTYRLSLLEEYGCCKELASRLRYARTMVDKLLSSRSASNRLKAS
The depositor's hits bear a star; [ ] = dose if it differs, or a comment. Rows were chosen to be rich in hits. Some 12% of all compounds tested hit in one or more screens of this group. Unless noted, calls come from the whole dose curve; as a rule, active = well fitted curve in the direction sought with a large enough effect; inconclusive = small, poorly fitted or top-dose-only effect, or another doubt; inactive = no such curve, though single readings can be large; an effect the other way counts as inactive or inconclusive. Unless noted, % is set by controls: 0 for no effect and ±100 for the full control effect; potency is the fitted concentration of half-maximal effect.

Nc1c(-c2ccccn2)cnn1-c1nc(-c2ccc(F)cc2)cs1 was read as Gal4-VP16 FLuc -14%, RORgamma inh 5µM*, Sfp PPTase inh -7%, ALDH1A1 block 8% and PLK1 PBD inh -2%.
O=C(Cn1cnc2ccccc21)Nc1ccc(SC(F)F)cc1 was read as Gal4-VP16 FLuc 7.9µM*, RORgamma inh 4µM*, Sfp PPTase inh 12%, ALDH1A1 block 9% and PLK1 PBD inh -9%.
For C=CCOC(=O)Nc1c(C(=O)OC)[nH]c2ccccc12 the results were Gal4-VP16 FLuc 8%, RORgamma inh -2%, Sfp PPTase inh -9%, ALDH1A1 block -13% and PLK1 PBD inh -6%.
CC(=O)c1ccc(-c2c(CCO)sc3ccccc23)cc1 was read as PLK1 PBD inh 1%.
Screening O=[N+]([O-])c1ccc2c(c1Nc1ccccc1)=NC1(CCCCC1)N=2 returned Gal4-VP16 FLuc inconclusive, RORgamma inh -26%, Sfp PPTase inh -30%, ALDH1A1 block -14% and PLK1 PBD inh -20%.
`COc1ccc(CNC(=O)C(c2ccc(C)o2)N(C(=O)c2csnn2)c2ccc(C(C)C)cc2)cc1` (stereo not given) gave Gal4-VP16 FLuc 10%, RORgamma inh 32%, Sfp PPTase inh 15%, ALDH1A1 block 2µM* and PLK1 PBD inh 0%.
Screening CCOC(=O)CCC1(C(=O)OC)C(=O)CCCCCC=C1C(=O)OC (stereo not given) returned PLK1 PBD inh -20%.
For Cc1cc(C(=O)OCC(=O)NC2CCCC2)c2ccccc2n1 the results were PLK1 PBD inh -1%.
COC(=O)c1ccc(NC2c3ncccc3C(=O)N2Cc2cccs2)cc1 (stereo not given) was read as Gal4-VP16 FLuc -4%, RORgamma inh 12%, Sfp PPTase inh -9%, ALDH1A1 block inconclusive and PLK1 PBD inh -21%.
COc1ccccc1N(C)S(=O)(=O)c1ccc(C(=O)N(C)Cc2cccc(F)c2)cc1 was read as PLK1 PBD inh 8%.
COc1ccc(Cn2cc(CN(C)C3CN(Cc4cn(Cc5ccc(OC)cc5)nn4)S(=O)(=O)C3)nn2)cc1 (stereo not given) was read as PLK1 PBD inh -10%.
For CCCOc1ccc(C(=O)NC(=S)N2CCN(c3cc4c(cc3F)c(=O)c(C(=O)O)cn4CC)CC2)cc1 the results were Gal4-VP16 FLuc -16%, RORgamma inh 1.8µM*, Sfp PPTase inh -6% and PLK1 PBD inh -13%.
O=C(Nc1nc(-c2cccs2)c(-c2ccccc2)s1)c1ccco1 was read as Gal4-VP16 FLuc 7.9µM*, RORgamma inh inconclusive, Sfp PPTase inh inconclusive, ALDH1A1 block inconclusive and PLK1 PBD inh -9%.
CCOc1cccc(C(=O)NC(=S)Nc2cccc(C)c2)c1 was read as Gal4-VP16 FLuc 10µM*, RORgamma inh 2.5µM*, Sfp PPTase inh -7%, ALDH1A1 block 8.9µM* and PLK1 PBD inh 0%.
For COc1ccc(Oc2ncc3nc(-c4ccccc4)c(=O)n(CCC#N)c3n2)cc1 the results were Gal4-VP16 FLuc 8%, RORgamma inh 27%, Sfp PPTase inh 1% and ALDH1A1 block inconclusive.
For O=C(N/N=C/c1sc(=O)n(Cc2ccc(Br)cc2)c1Cl)c1ccco1 the results were Gal4-VP16 FLuc inconclusive, RORgamma inh 11µM*, Sfp PPTase inh 1% and PLK1 PBD inh -7%.
`COc1ccc(NC(=O)CCCCC(=O)Nc2ccc(OC)cc2)cc1` gave Gal4-VP16 FLuc -11%, RORgamma inh -1%[1.91 µM], Sfp PPTase inh 15% and PLK1 PBD inh -10%.
`CCOC(=O)C1=C(N)Oc2cc(C)[nH]c(=O)c2C1c1ccncc1` (stereo not given) gave Gal4-VP16 FLuc 1%, RORgamma inh 7%, Sfp PPTase inh 18%, ALDH1A1 block 2% and PLK1 PBD inh -4%.
`Cc1ccc(-n2c(-c3ccccc3)c[n+]3c2CCc2ccccc2-3)c(C)c1` gave Gal4-VP16 FLuc 7.1µM*, RORgamma inh inconclusive, Sfp PPTase inh 22%, ALDH1A1 block 10% and PLK1 PBD inh -6%.
Screening Cc1ccccc1C1NC(=S)NC2=C1C(=O)CCC2 (stereo not given) returned Gal4-VP16 FLuc -17%, RORgamma inh -20%, Sfp PPTase inh 11%, ALDH1A1 block 22µM* and PLK1 PBD inh -10%.
For Cc1ccc(C(=O)NNC(=S)Nc2cccc(Cl)c2Cl)cc1[N+](=O)[O-] the results were Gal4-VP16 FLuc inconclusive, RORgamma inh -1%, Sfp PPTase inh -10%, ALDH1A1 block 2.8µM* and PLK1 PBD inh inconclusive.
For COc1cc2cc(C(=O)Nc3ccccc3)c(N)nc2cc1OC the results were Gal4-VP16 FLuc -1%, RORgamma inh 23%, Sfp PPTase inh inconclusive, ALDH1A1 block inconclusive and PLK1 PBD inh 24µM*.
O=C(CSc1nc2ccccc2[nH]1)NCc1ccc2c(c1)OCO2 was read as Gal4-VP16 FLuc 0%, RORgamma inh 22%, Sfp PPTase inh 17%, ALDH1A1 block 14% and PLK1 PBD inh -12%.
`N#CCSc1nnc(COc2ccc3ccccc3c2)o1` gave Gal4-VP16 FLuc 3%, RORgamma inh 26%, Sfp PPTase inh -5%, ALDH1A1 block -13% and PLK1 PBD inh inconclusive.
Screening CN[C@H]1C[C@H]2c3[nH]c4ccc(-c5ccc(OC)cc5)cc4c3CCN2C(=O)[C@H]1[C@H](C)O returned PLK1 PBD inh -4%.
CC(=O)Nc1nnc(-c2ccc3c(c2)CCCC3)o1 was read as Gal4-VP16 FLuc 3.5µM*, RORgamma inh 7.1µM*, Sfp PPTase inh 5%, ALDH1A1 block -8% and PLK1 PBD inh 0%.
O=c1ccn(C2CCCO2)c(=O)[nH]1 (stereo not given) was read as PLK1 PBD inh -4%.
For CCSc1nnc(NC(=O)CCNC(=O)c2ccccc2Cl)s1 the results were PLK1 PBD inh -6%.
O=C(NCCN1CCOCC1)C1CCN(c2ncnc3c2sc2cccc(F)c23)CC1 was read as Gal4-VP16 FLuc 14µM*, RORgamma inh 2%, Sfp PPTase inh 5%, ALDH1A1 block inconclusive and PLK1 PBD inh -4%.
`CCOC(=O)N1CCN(Cc2ccccn2)CC1` gave Gal4-VP16 FLuc -16%, RORgamma inh -3%, Sfp PPTase inh 79µM*, ALDH1A1 block inconclusive and PLK1 PBD inh -8%.
`S=C(NCc1ccco1)N/N=C/c1ccc(Cl)cc1` gave Gal4-VP16 FLuc 5.6µM*, RORgamma inh 2.5µM*, Sfp PPTase inh -7%, ALDH1A1 block -11% and PLK1 PBD inh -3%.
`COc1ccc(N2CC(C(=O)Nc3ccc([N+](=O)[O-])cc3Br)CC2=O)cc1` (stereo not given) gave Gal4-VP16 FLuc -10%, RORgamma inh 15%, Sfp PPTase inh 5% and PLK1 PBD inh -21%.
